Hits are enriched below; roughly 5.8% of the tested compounds scored in any of these assays.
MCF10A rerep – inducers of DNA re-replication in MCF 10A breast cells; AID 624296; Potency, µM (doses to about 46.1 µM), inactives show at the highest dose activity, positive = re-replication, actives largely listed as activators; 350,000 tested, 2.9% active; MCF 10A DNA re-replication, Hoechst nuclear intensity, 48 h; note: % of control where 0% means no effect; nearly all actives have a fitted effect of over 50% in size
SW480 rerep – induces DNA re-replication in SW480 colon adenocarcinoma cells | SW480 DNA re-replication, Hoechst DNA content imaging, 48 h | Potency, µM (titrated, usually from 46.1 µM), for inactives: top-dose re-replication activation, most hits filed as activators | 340,000 tested, 1.8% active | AID 624297; note: % of control where 0% means no effect; nearly all actives have a fitted effect of over 55% in size
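Treated cells incubate 48 hr (37 C, 5% CO2), are stained 40 min with Hoechst, and nuclear fluorescence is enumerated; a rise in nuclei with high DNA signal marks re-replication.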
KB-V1 MDR tox – kills drug-selected multidrug resistant KB-V1 cells; KB-V1 MDR cells viability, CellTiter-Glo, 72 h; Potency, µM (top dose mostly 46.1 µM), usual class: cytotoxic; 400,000 tested, 3.4% active; AID 1347076; note: % is set by controls: 0 for no effect and ±100 for the full control effect; nearly all actives have a fitted effect of over 60% in size
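Cells of the MDR subline KB-V1 are plated, dosed with compound at multiple concentrations, and incubated 72 h at 37 degrees C; CellTiter-Glo is then added and luminescence read after 10 min.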
ALOX12 inh – ALOX12 (human) lipoxygenase inhibition. 580,000 tested, 1.1% active. P18054. purified 12hLO, xylenol orange hydroperoxide absorbance. Potency, µM (titrated, usually from 108 µM), inactives show at the highest dose activity change, negative = inhibition, most hits filed as inhibitors; note: % is set by controls: 0 for no effect and ±100 for the full control effect
Target sequence (P18054 whole entry, looked up): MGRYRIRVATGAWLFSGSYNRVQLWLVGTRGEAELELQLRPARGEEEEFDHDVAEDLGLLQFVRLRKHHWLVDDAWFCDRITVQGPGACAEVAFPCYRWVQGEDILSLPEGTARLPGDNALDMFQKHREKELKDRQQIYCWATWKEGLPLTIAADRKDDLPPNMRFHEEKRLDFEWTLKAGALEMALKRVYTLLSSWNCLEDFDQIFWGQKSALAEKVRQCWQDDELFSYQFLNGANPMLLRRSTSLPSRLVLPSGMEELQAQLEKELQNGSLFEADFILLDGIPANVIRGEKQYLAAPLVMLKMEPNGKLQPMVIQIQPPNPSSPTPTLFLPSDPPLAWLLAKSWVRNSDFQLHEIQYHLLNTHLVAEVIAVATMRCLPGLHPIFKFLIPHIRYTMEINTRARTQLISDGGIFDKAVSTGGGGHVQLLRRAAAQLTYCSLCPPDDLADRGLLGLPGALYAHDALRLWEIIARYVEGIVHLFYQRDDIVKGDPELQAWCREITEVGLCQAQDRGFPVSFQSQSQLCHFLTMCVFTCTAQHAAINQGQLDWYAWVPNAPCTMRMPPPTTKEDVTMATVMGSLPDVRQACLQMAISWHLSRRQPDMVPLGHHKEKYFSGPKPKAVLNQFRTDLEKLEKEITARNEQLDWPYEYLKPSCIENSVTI
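Hydroperoxide product was detected by ferrous iron/xylenol orange as the 573 to 405 nm absorbance ratio. Arachidonic acid at 40 uM (final) was turned over for 30 min at room temperature by 150 nM human 12hLO, pH 7.0 Hepes buffer, after 15 min compound preincubation.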
KB-3-1 tox – kills parental KB-3-1 adenocarcinoma cells; Potency, µM (highest dose often 46.1 µM), actives largely listed as cytotoxic; KB-3-1 viability, CellTiter-Glo ATP luminescence, 72 h; 400,000 tested, 1.4% active; AID 1347075; note: % is set by controls: 0 for no effect and ±100 for the full control effect; nearly all actives have a fitted effect of over 60% in size
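Parental KB-3-1 viability, qHTS format: 72 h compound exposure, 37 °C; CellTiter-Glo; media-only wells and DMSO plates as controls; concentration-effect fits on corrected data.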
PINK1 modulator – changes PINK1 expression. PINK1 immunofluorescence, high-content cytometry, 24 h. Potency, µM (highest dose often 76.6 µM), for the others: at the top dose activation (PINK1 increase), actives largely listed as activators. 410,000 tested, 0.2% active. AID 624263; active = well fitted activation curve with a large enough effect; inconclusive = small, poorly fitted or top-dose-only effect; cell line not stated here; note: % of control where 0% means no effect; nearly all actives have a fitted effect of over 65% in size
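Decision-based qHTS: stable cells, 24 h exposure to five compound concentrations, CCCP as control. Fixed cells stained for PINK1 plus nuclear, mitochondrial and cell markers, cytometer read.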
Numbers without * were called inactive; i = inactive; u = inconclusive; x = no result given; [ ] = another dose, or the depositor's remark. Unless noted, calls come from the whole dose curve; as a rule, active = well fitted curve in the direction sought with a large enough effect; inconclusive = small, poorly fitted or top-dose-only effect, or another doubt; inactive = no such curve, though single readings can be large; an effect the other way counts as inactive or inconclusive. Potency is the fitted concentration of half-maximal effect.

SMILES | MCF10A rerep | SW480 rerep | KB-V1 MDR tox | ALOX12 inh | KB-3-1 tox | PINK1 modulator
CN(CC1COc2ccccc2O1)C(=S)Nc1ccccc1F (stereo unspecified) | 18% | 0% | i | -23% | i | 1%
CC(=O)Nc1ccc(-c2ccnc3c2CC(C(=O)NCc2cccc(Cl)c2)O3)cc1 (stereo unspecified) | x | x | u | 2% | 3.3µM* | 9%
CCN(CC)c1ccc2cc(-c3nc(-c4cc5ccccc5oc4=O)cs3)c(=O)oc2c1 | 11% | 3% | i | 6% | i | 32µM*
COc1ccc(S(=O)(=O)N2CCCc3ccccc32)cc1[N+](=O)[O-] | 4.1µM* | 21µM* | u | 2% | 4.1µM* | 5%
O=C(CCc1ncc(-c2ccccc2F)o1)N1CCOCC1 | x | x | x | -5% | x | x
CC(C)C[C@@H]1N[C@H](C(=O)NCCN(C)C)Cc2cn(Cc3ccncc3)c3cccc1c23 | x | x | x | 76%[176 µM] | x | x
Clc1cccc[n+]1CCc1ccccc1 | x | x | i | x | i | x
Cc1cccc(N2CCN(C(=O)c3cc(C)oc3C)CC2C)c1 (stereo unspecified) | u | -12% | 15µM* | -24% | 18µM* | 28%
COc1ccc(C2=NOC(C(=O)NC(C)(C)C)C2)cc1 (stereo unspecified) | -26% | 18% | i | 0% | i | 5%[38.3 µM]
CCCn1nc(C(=O)OCC(=O)N2CCCC2)c2ccccc2c1=O | x | x | x | 14% | x | x
CCCn1nc(NC(C)=O)c2cc3cccc(C)c3nc21 | 18µM* | 18µM* | i | 15% | i | -1%
O=C(/C=C/c1ccc(Br)cc1)c1ccc(NC2=NCCCS2)cc1 | 5.2µM* | 4.6µM* | i | u | 21µM* | -1%
Cc1ccc(/C=C/C(=O)c2ccc(O)cc2)cc1 | u | 18µM* | u | -30% | u | 0%
O=c1c([N+](=O)[O-])c(O)c2ccccc2n1Cc1ccccc1 | 6% | -16% | i | -12% | i | 0%
CCn1c(SCC(=O)Nc2ccnn2C2CCCC2)nnc1C1CC1 | x | x | x | 3% | x | x
Cc1ccccc1-c1cc(-c2ccccc2O)n[nH]1 | u | u | 18µM* | u | u | 0%
COc1ccc(S(=O)(=O)c2c(C)c(C)n(C3CCCC3)c2NC(C)=O)cc1 | x | x | x | -6% | x | x
CCOC(=O)c1c(C(=O)OCC)c(C)n(CCc2ccc(OC)c(OC)c2)c1C | 4% | 9.2µM* | i | -1% | i | 0%
O=C1c2ccccc2C(=O)N1CCc1c[nH]c2ccc(O)cc12 | -2% | 3.7µM* | u | -3% | i | 0%
CCN(CC)c1ccc2c(C)c(-c3ccc(N)cc3)c(=O)oc2c1 | 3.7µM* | 8.2µM* | i | 116% | u | -2%
O=C(O)c1ccc(N=Nc2c(O)ccc3ncccc23)cc1 | 3% | 15µM* | u | -4% | u | u
O=C(C1=C[C@@H](C2CCCCC2)C[C@@H](OCc2ccc(CO)cc2)O1)N1CCOCC1 | 6% | 0.18µM* | i | 0% | i | 0%
COc1cccc(N2CCN(C(=O)c3cnn(-c4cccc(F)c4)c3-n3cccc3)CC2)c1 | x | x | x | -68% | x | x
COCC(=O)N1CCN(Cc2nc(C(C)(C)C)no2)CC1 | x | x | x | -5% | x | x
CC(C)Cn1c(-c2ccccc2F)n[nH]c1=S | 2% | -4% | i | 25µM* | i | -4%
CO[C@H]1[C@H](NC(=O)c2sccc2Cl)c2ccccc2C12CCNCC2 | x | x | x | 32% | x | x
CCc1ccc(-c2c(C)sc(N)c2C#N)cc1 | x | x | x | 28µM* | x | x
CCOc1cc(CN2CCC(C)(c3noc(C4CCOCC4)n3)CC2)ccc1O | x | x | x | 33% | x | x
Cc1cccc(-c2ccc3ncnc(NCc4cccs4)c3c2)c1 | 8% | 6% | i | 4% | 13µM* | u
O=C(OCC(=O)N1CCOCC1)c1ccc2[nH]c3c(c2c1)CCCC3 | -3% | u | i | -8% | u | 1%

Assay outcomes (PubChem BioAssay)
